Rows were chosen to be rich in hits. Some 1.2% of all compounds tested hit in one or more screens of this group.
IDH1 R132H inh: qHTS for Inhibitors of mutant isocitrate dehydrogenase 1 (IDH1): qHTS; IDH1-R132H enzyme, NADPH consumption, diaphorase/resazurin fluorescence; Potency, µM (doses to about 76.6 µM), inactives show at the highest dose activity change, negative = inhibition, most hits filed as inhibitors; hit rate 0.093% among 390,000; Isocitrate dehydrogenase [NADP] cytoplasmic (Homo sapiens), O75874; note: potency is the fitted concentration of half-maximal effect; % is set by controls: 0 for no effect and ±100 for the full control effect; nearly all actives have a fitted effect of over 65% in size
Target sequence (O75874 whole entry R132H, stated change not applied): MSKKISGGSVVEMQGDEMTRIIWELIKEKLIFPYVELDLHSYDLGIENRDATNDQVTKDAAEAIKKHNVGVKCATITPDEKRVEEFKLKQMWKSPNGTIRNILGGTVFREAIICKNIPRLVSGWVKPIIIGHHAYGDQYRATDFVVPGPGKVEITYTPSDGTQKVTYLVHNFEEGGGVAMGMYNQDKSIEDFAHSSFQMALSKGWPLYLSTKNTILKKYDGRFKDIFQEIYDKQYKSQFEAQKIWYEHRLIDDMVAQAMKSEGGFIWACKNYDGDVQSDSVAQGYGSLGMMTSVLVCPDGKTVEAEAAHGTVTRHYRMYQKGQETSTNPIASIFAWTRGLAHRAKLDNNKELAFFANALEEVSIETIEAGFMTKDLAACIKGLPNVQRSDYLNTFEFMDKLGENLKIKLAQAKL
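IDH1-R132H (0.5 ug/mL) preincubated 30 min with compound, then NADPH (0.016 mM) and alpha-KG (2 mM) added; 80 min at RT, pH 7.5. Remaining NADPH coupled via diaphorase/resazurin to fluorescence (540/590 nm); concentration-response curves normalized to no-enzyme control.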
TrxR1 inh: qHTS Assay for Inhibitors of Mammalian Selenoprotein Thioredoxin Reductase 1 (TrxR1): qHTS; hit rate 1% among 390,000; Potency, µM (series often up to 114 µM), for inactives: at the highest dose activity change, negative = inhibition, usual class: inhibitors; recombinant rTrxR1, NADPH fluorescence consumption, selenite substrate; note: potency is the fitted concentration of half-maximal effect; % is set by controls: 0 for no effect and ±100 for the full control effect; nearly all actives have a fitted effect of over 65% in size
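Rat TrxR1 (90 nM in the dispensed reagent) was pre-reduced with 400 uM NADPH for 5 min at room temperature, then incubated with compound for 15 min. After 400 uM selenite was added, NADPH fluorescence (Ex 340/Em 450 nm) was followed for 8 min.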
TrxR1 substrate: qHTS Assay for Substrates of Mammalian Selenoprotein Thioredoxin Reductase 1 (TrxR1): qHTS. AID 588456, 2011. hit rate 0.01% among 390,000. Thioredoxin reductase 1, cytoplasmic (Rattus norvegicus), O89049. Potency, µM (highest dose often 114 µM), without a hit: at the highest dose activity change, negative = substrate turnover. purified TrxR1 substrate turnover, NADPH consumption readout; note: potency is the fitted concentration of half-maximal effect; % is set by controls: 0 for no effect and ±100 for the full control effect; nearly all actives have a fitted effect of over 50% in size
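Rat TrxR1, dispensed at 90 nM, was prereduced with 400 uM NADPH (final) for 5 min at ~22 deg C, then incubated with compound 15 min before 400 uM selenite. A first-read NADPH fluorescence drop versus no-compound background flagged substrates.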
GLS inhibitor: qHTS for Inhibitors of Glutaminase (GLS); GLS enzymatic activity, qHTS titration; Potency, µM (top dose mostly 45.5 µM), for the others: at the top dose activity change, negative = inhibition, hits mostly inhibitors; hit rate 0.21% among 410,000; AID 624170, 2012; note: potency is the fitted concentration of half-maximal effect; % is set by controls: 0 for no effect and ±100 for the full control effect
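Assay buffer: 45 mM KH2PO4 pH 8.2, 0.02% Tween-20. hKGA acts on L-glutamine (1 mM solution added); product glutamate is reported by an oxidase/peroxidase Amplex Red coupling, with fluorescence taken at baseline and 30 min.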
IDH1 autofl: qHTS for Inhibitors of mutant isocitrate dehydrogenase 1 (IDH1): Cherrypicks Autofluorescence Interference | inhibition of signal, % at 51.2 µM | AID 623980, 2012 | 750 tested, under 10 active | Resorufin detection reagent fluorescence interference, cell-free | shares compounds with IDH1 R132H inh;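 note: 0% = wells with normal resorufin and full inhibition = wells lacking resorufin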
WT IDH1 inh: qHTS for Inhibitors of mutant isocitrate dehydrogenase 1 (IDH1): Cherrypicks in WT IDH1; shares compounds with IDH1 R132H inh; WT IDH1 enzyme, NADPH diaphorase/resazurin fluorescence; Potency, µM (highest dose often 115 µM), inactives show at the highest dose activity change, negative = inhibition, hits mostly inhibitors; hit rate 9% among 750;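 note: potency is the fitted concentration of half-maximal effect; 0% = full WT IDH1 enzyme control and full inhibition = no enzyme wells; nearly all actives have a fitted effect of over 55% in size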
Target sequence (O75874 whole entry, looked up): as the sequence (O75874 whole entry R132H, stated change not applied) above, with H132R counted along it
mIDH1 confirm: qHTS for Inhibitors of mutant isocitrate dehydrogenase 1 (IDH1): Confirmation of Cherrypicks. AID 624002, 2012. Potency, µM (highest dose often 76.6 µM), without a hit: at the top dose activity change, negative = inhibition, most hits filed as inhibitors. IDH1 R132H enzyme, NADPH diaphorase/resazurin fluorescence. shares compounds with IDH1 R132H inh. hit rate 83% among 750; note: potency is the fitted concentration of half-maximal effect; nearly all actives have a fitted effect of over 50% in size
* hit, by the source's call; [ ] = another dose, or the depositor's remark. Calls come from the whole dose curve; as a rule, active = well fitted curve in the direction sought with a large enough effect; inconclusive = small, poorly fitted or top-dose-only effect, or another doubt; inactive = no such curve, though single readings can be large; an effect the other way counts as inactive or inconclusive.

For Cc1nn(-c2ccccc2)c2nc(-c3cccs3)cc(C(=O)NN)c12 the results were IDH1 R132H inh 52.1µM*, TrxR1 inh 12.0%, TrxR1 substrate 1.9%, GLS inhibitor 5.7%, IDH1 autofl -4.8, WT IDH1 inh 1.9% and mIDH1 confirm -4.5%.
For C=C1CN(CC(=O)OC)S(=O)(=O)c2ccccc21 the results were IDH1 R132H inh 0.6%[38.3 µM], TrxR1 inh inconclusive, TrxR1 substrate 6.4%[57.1 µM] and GLS inhibitor 1.1%.
`CCOC(=O)c1ccc(N2C(=O)c3n[nH]c(-c4cccs4)c3C2c2ccc(O)c(OC)c2)cc1` (stereo not drawn) gave IDH1 R132H inh inconclusive, TrxR1 inh inconclusive, TrxR1 substrate -5.2%, GLS inhibitor -9.0%, IDH1 autofl 4.5, WT IDH1 inh 0.4% and mIDH1 confirm 14.1µM*.
For C[C@H]1CN([C@@H](C)CO)C(=O)c2cccc(NS(=O)(=O)c3ccc(Cl)cc3)c2O[C@@H]1CN(C)CC1CCCCC1 the results were IDH1 R132H inh 44.7µM*, TrxR1 inh 3.2%, TrxR1 substrate 2.0%, GLS inhibitor 6.0%, IDH1 autofl -4.3, WT IDH1 inh 3.7% and mIDH1 confirm 31.6µM*.
Screening Cc1cc(C)c(S(=O)(=O)NCCS(=O)(=O)N2CCN(c3ccccc3)CC2)c(C)c1 returned IDH1 R132H inh 1.3%, TrxR1 inh 24.6%[57.1 µM], TrxR1 substrate 1.1%[57.1 µM] and GLS inhibitor -0.2%.
Screening COc1ccc(N2C(=O)NC3CC2(C)Oc2ccc(Cl)cc23)cc1OC (stereo not drawn) returned IDH1 R132H inh 0.7%, TrxR1 inh -5.1%, TrxR1 substrate -3.2% and GLS inhibitor 0.0%.
Screening O=C(Cn1c(=O)n(-c2ccc(F)c(Cl)c2)c(=O)c2sc3ccccc3c21)NC1CCCC1 returned IDH1 R132H inh 13.9%, TrxR1 inh 0.3%, TrxR1 substrate -2.0% and GLS inhibitor -5.2%.
For CC(C)c1nc(N2CCOCC2)c(C#N)c2c1CCCC2 the results were IDH1 R132H inh inconclusive, TrxR1 inh -2.1%, TrxR1 substrate 47.0%, GLS inhibitor 30.8%, IDH1 autofl 0.9, WT IDH1 inh 5.4% and mIDH1 confirm 35.5µM*.
Screening CCCC(=O)C1=C(c2ccc(C)cc2)N(C(=O)CCC)n2cnnc2S1 returned IDH1 R132H inh 39.8µM*, TrxR1 inh -7.1%[57.1 µM], TrxR1 substrate -0.5%[57.1 µM], GLS inhibitor 3.4%, IDH1 autofl -3.0, WT IDH1 inh 271.7% and mIDH1 confirm 39.8µM*.
For NC(=O)c1ccccc1OCC(=O)N1CCCC1c1ccc2c(c1)OCCCO2 (stereo not drawn) the results were IDH1 R132H inh 8.5%, TrxR1 inh -3.5%, TrxR1 substrate -1.5% and GLS inhibitor -11.6%.
`CCOc1ccc(OCC(=O)N2CCOCC2)cc1` gave IDH1 R132H inh 6.5%, TrxR1 inh 7.1%[57.1 µM], TrxR1 substrate 6.6%[57.1 µM] and GLS inhibitor 0.1%.
CC(C)Oc1ccc(-c2nc3c(C#N)c[nH]n3c2NC2CCCCC2)cc1 was read as IDH1 R132H inh -2.2%, TrxR1 inh 6.0%, TrxR1 substrate 3.7% and GLS inhibitor inconclusive.
`Oc1ccccc1N=Cc1sc2ccccc2c1Cl` gave IDH1 R132H inh 6.7%, TrxR1 inh -15.0%, TrxR1 substrate -8.6% and GLS inhibitor 21.5%.

Screening data deposited in PubChem BioAssay by National Center for Advancing Translational Sciences (NCATS).
